Data: PubChem BioAssay (NCATS)
Results filed as inconclusive are left out. For some assays here: Entries with a potency or affinity are not part of this list. The source made the active and inactive calls. Unless noted, no rule for the calls is given here.

What was measured:
[1] = Ebola virus entry assay, green fluorescence channel
[2] = Ebola virus entry assay, blue channel fluorescence
[3] = Ebola virus entry assay, ratio channel
[4] = Ebola virus entry assay, green channel fluorescence
[5] = Ebola virus entry assay, reporter ratio channel; Channel type: primary
[6] = Ebola virus entry assay, blue channel (ratio component)
[7] = qHTS assay for measurement of the activity of small molecule inhibitors on Zika virus induced Caspase-3 activity in human astrocytoma cells (AID 1224859; active = well fitted inhibition curve with a large enough effect;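 also: plate controls were ZIKV-infected untreated cells for no effect and uninfected cells for full effect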); settings: SNB-19 ZIKV-induced caspase-3/7, luminescence, 6 h; series mostly up to 45.7 µM
Outline: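 Compound added 1 h pre-infection; ZIKV 2 FFU/cell on SNB-19 cells, 6 h, 37 C/5% CO2. Caspase-Glo 3/7 luminescence; values as % inhibition of ZIKV-induced caspase activity.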

[8] = qHTS assay for measurement of the activity of small molecule inhibitors on Zika virus induced Caspase-3 activity in human iPSC derived neural progenitor cells (hNPCs) (AID 1224857; active = well fitted inhibition curve with a large enough effect; also: % of control where 0% means no effect; nearly all actives have a fitted effect of over 65% in size); settings: hNPCs ZIKV-induced caspase-3/7, Caspase-Glo luminescence, 6 h; series mostly up to 45.7 µM
Outline: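 Values are percent inhibition of virus-induced caspase-3/7 signal, scaled between uninfected cells and ZIKV-infected cells. Infection used 2 FFU/cell for 6 h after 1 h compound exposure.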

[9] = qHTS profiling of the MIPE4 collection as inhibitors of Plasmodium falciparum (3D7) proliferation (AID 743344);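 also: scaled between DMSO vehicle wells and 0.29 µM artemisinin as full inhibition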; settings: P. falciparum 3D7 in erythrocytes, SYBR Green DNA fluorescence, 72 h; at 28.5 µM (top of the series)
Outline: (§1)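 Erythrocytes infected with P. falciparum (0.3% parasitemia, 2.5% hematocrit) incubated with compounds 72 h at 37 C, 5% CO2. Lysis with saponin/Triton buffer containing SYBR Green I, overnight at room temperature in the dark; DNA fluorescence (485/535 nm) normalised to 0.29 uM artemisinin and DMSO.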

[10] = qHTS profiling of the MIPE4 collection as inhibitors of Plasmodium falciparum (DD2) proliferation (Rep 2) (AID 743346); settings: P. falciparum Dd2 in erythrocytes, SYBR Green DNA, 72 h; at 28.5 µM (top of the series)
Outline: as §1
For efficacy in this document: 0% is about no effect.

C[N+](C)(C)CCOC(=O)C(O)(c1ccccc1)c1ccccc1
inactive: efficacy [1] -27.9% | outcome [2] | outcome [3] | outcome [4] | outcome [5] | outcome [6] | outcome [7]

O=C(O)Cc1ccccc1
inactive: efficacy [1] -19.3% | outcome [2] | outcome [3] | outcome [4] | outcome [5] | outcome [6] | Potency [8] | outcome [7]

CC1=C2[C@H]3OC(=O)[C@@H](C)[C@@H]3CC[C@@]2(C)C=CC1=O
inactive: efficacy [1] 18.3% | outcome [2] | outcome [3] | outcome [4] | outcome [5] | outcome [6] | Potency [8] | outcome [7]

O=c1[nH]c2cc(Cl)ccc2n1C1CCNCC1
inactive: efficacy [1] 11.1% | outcome [2] | outcome [3] | outcome [4] | outcome [5] | outcome [6] | Potency [8] | outcome [7]

Cc1ncc2n1-c1ccc(Cl)cc1C(c1ccccc1F)=NC2
inactive: efficacy [1] -12% | outcome [2] | outcome [3] | outcome [4] | outcome [5] | outcome [6] | outcome [7]

CCC1(c2ccccc2)CCC(=O)NC1=O (centres undefined)
inactive: efficacy [1] 11% | outcome [2] | outcome [3] | outcome [4] | outcome [5] | outcome [6] | Potency [8] | outcome [7]

CCOC(=O)c1ncn2c1CN(C)C(=O)c1c(I)cccc1-2
inactive: efficacy [1] 19.2% | outcome [2] | outcome [3] | outcome [4] | outcome [5] | outcome [6] | Potency [8] | outcome [7]

COc1cc(CC#N)cc(OC)c1OC
inactive: efficacy [1] -13.1% | outcome [2] | outcome [3] | outcome [4] | outcome [5] | outcome [6] | Potency [8] | outcome [7]

COc1ccc(CN2CCNCC2)c(OC)c1OC
inactive: efficacy [1] 47.4% | outcome [2] | outcome [3] | outcome [4] | outcome [5] | outcome [6] | Potency [8] | outcome [7]

CCNc1nc(Cl)nc(NCC)n1
inactive: efficacy [1] 16.6% | outcome [2] | outcome [3] | outcome [4] | outcome [5] | outcome [6] | Potency [8] | outcome [7]

CNC(C)Cc1ccc2c(c1)OCO2 (centres undefined)
inactive: efficacy [1] -15.1% | outcome [2] | outcome [3] | outcome [4] | outcome [5] | outcome [6] | Potency [8] | outcome [7]

CNC(C)Cc1ccccc1OC (centres undefined)
inactive: efficacy [1] -13.2% | outcome [2] | outcome [3] | outcome [4] | outcome [5] | outcome [6] | Potency [8] | outcome [7]

CCC1(CC)C(=O)NC(=O)NC1=O
inactive: efficacy [1] -16.1% | outcome [2] | outcome [3] | outcome [4] | outcome [5] | Potency [8] | outcome [7]

CN1CCc2cc(Cl)c(O)cc2[C@H]2c3ccccc3CC[C@@H]21
active: AC50 [2] 25.1 µM | AC50 [3] 17.8 µM | AC50 [5] 17.8 µM
inactive: efficacy [1] 24% | outcome [4] | Potency [8] | outcome [7]

NC(=O)Cc1cccc(C(=O)c2ccccc2)c1N
102%: parasite growth, % of DMSO control [9]
114%: parasite growth, % of control (lower = inhibition) [10]
inactive: efficacy [1] 18% | outcome [2] | outcome [3] | outcome [4] | outcome [5] | outcome [6]

CNC(=O)NC(O)C(Cl)(Cl)Cl (centres undefined)
inactive: efficacy [1] -36.8% | outcome [2] | outcome [3] | outcome [4] | outcome [5] | Potency [8] | outcome [7]

NC1(c2ccccc2)CCCCC1
active: AC50 [2] 35.5 µM | AC50 [3] 31.6 µM | AC50 [5] 31.6 µM
inactive: efficacy [1] 44.3% | outcome [4] | Potency [8] | outcome [7]

CN(C)CCc1c[nH]c2cccc(O)c12
active: AC50 [2] 35.5 µM | AC50 [5] 39.8 µM
inactive: efficacy [1] -23.9% | outcome [3] | outcome [4] | Potency [8] | outcome [7]

C[C@]12CC[C@H]3[C@@H](CCC4=CC(=O)CC[C@@H]43)[C@@H]1CC[C@@H]2O
inactive: efficacy [1] -8.66% | outcome [2] | outcome [3] | outcome [4] | outcome [5] | Potency [8] | outcome [7]

C[C@H]1CNCCc2ccc(Cl)cc21
inactive: efficacy [1] 45.2% | outcome [3] | outcome [4] | Potency [8] | outcome [7]
active: AC50 [2] 20 µM | AC50 [5] 39.8 µM

CC1=C(C(=O)OC(C)C)C(c2cccc([N+](=O)[O-])c2)C(C(=O)OC2CN(C(c3ccccc3)c3ccccc3)C2)=C(N)N1 (centres undefined)
inactive: efficacy [1] -152%
active: AC50 [2] 39.8 µM | AC50 [3] 28.2 µM | AC50 [5] 28.2 µM

CCC(=O)c1ccc2c(c1)N(CCCN(C)C)c1ccccc1S2
inactive: efficacy [1] 153%
active: AC50 [2] 20 µM | AC50 [3] 17.8 µM | AC50 [5] 17.8 µM

CN(C)C(=S)SSC(=S)N(C)C
inactive: efficacy [1] -47% | outcome [4] | outcome [7]
active: AC50 [2] 1.26 µM | AC50 [3] 1.26 µM | AC50 [5] 1.26 µM

CCS(=O)(=O)C(C)(C)S(=O)(=O)CC
inactive: efficacy [1] -10.5% | outcome [2] | outcome [3] | outcome [4] | outcome [5] | Potency [8] | outcome [7]

CC(C)=CCN1CC[C@@]2(C)c3cc(O)ccc3C[C@@H]1[C@@H]2C
active: AC50 [2] 31.6 µM | AC50 [3] 31.6 µM | AC50 [5] 31.6 µM
inactive: efficacy [1] 36% | outcome [4] | Potency [8] | outcome [7]
